Among the data in PubChem BioAssay (Tox21) are outcome, Potency and activity change, negative = inhibition values, retold here.

Results filed as inconclusive are left out. A call without a number means that no potency is given here. Activity calls are given as the source filed them. Calls come from the whole dose curve; as a rule, active = well fitted curve in the direction sought with a large enough effect in the repeat runs; inconclusive = weak or mixed curves; inactive = no such curve, though single readings can be large; an effect the other way counts as inactive or inconclusive.
Note: nearly all actives have a fitted effect of over 50% in size.

Test system in the first test: not listed separately
Description: qHTS assay to identify small molecule antagonists of the retinoid-related orphan receptor gamma (ROR-gamma) signaling pathway - cell viability counter screen (AID 1159520). The conditions noted are these: Tet-on RORgamma CHO cells viability, ATP luminescence, 16 h; series mostly up to 92.4 µM. Summed up:
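Tet-on ROR gamma CHO cells were given compounds for 2 hr, then doxycycline hyclate at 1 uM final, and incubated 16 hr at 37 C. Viability was measured as ATP content by CellTiter-Glo luminescence.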
On to `Cc1c(N)c(=O)n(-c2ccccc2)n1C`, for which the result was inactive. Turning to `CCCCN(CCC(=O)OCC)C(C)=O`, the compound was called inactive. On the same count and under the same terms, then `CCCOC(=O)CC`, with “inactive”; and `OCCc1ccccn1`, with “inactive”.

For the compound `CC/C=C\CCOC(C)OCC` (stereo not given), the result was inactive. Same read-out and setting: the entry for `O=C(O)CNC(=O)c1ccc(CO)o1` is “inactive”. On the same count and under the same terms, the entry for `CC(=O)N1C[C@H](O)C[C@H]1C(=O)O` is “inactive”.

In the next test the target is Nuclear receptor ROR-gamma (Homo sapiens) (UniProt P51449). Description: qHTS assay to identify small molecule antagonists of the retinoid-related orphan receptor gamma (ROR-gamma) signaling pathway (AID 1159521; note: potency is the fitted concentration of half-maximal effect; for activity change, negative = inhibition: top concentration of the series differs between compounds). As to conditions: Tet-on RORgamma CHO cells, RORE-luciferase, 16 h; series mostly up to 92.4 µM. Summed up: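 Screening format: cell-based luciferase reporter in CHO cells with doxycycline-inducible RORγ. Compound pre-exposure lasts 2 h, doxycycline is 1 uM final, induction runs 16 h at 37 C, and ONE-Glo luminescence is read.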
`CC(=O)c1ccc2ccccc2c1`: the Potency result is “inactive”. Same read-out and setting: the entry for `O=[N+]([O-])c1cncn1CCN1CCOCC1` is “inactive”. Still for that read-out and setting: then `CN(C)[C@@H]1C(=O)C(C(=O)NCN2CCCC2)=C(O)[C@@]2(O)C(=O)C3=C(O)c4c(O)cccc4[C@@](C)(O)C3C[C@@H]12` (stereo not given in full), with “inactive”; and `C[C@H]1[C@H](NC(=O)/C(=N/OC(C)(C)C(=O)O)c2csc(N)n2)C(=O)N1S(=O)(=O)O` (stereo in doubt), with “inactive”; and `C1CCC2(CCCCO2)OC1`, with “inactive”.

In the case of `CCOc1c(N2CCOCC2)cnn(C)c1=O`, the Potency entry is “inactive”. Same read-out and setting: the entry for `CC(CC=O)CC(C)(C)C` (stereo not given) is “inactive”; for `CC1=CCC(O)(C(C)C)CC1` (stereo not given) it is “inactive”; for `O=C(O)CNC(=O)c1ccccc1` it is “inactive”. On to `Cc1ncc([C@@H](CCCCCCc2ccc3c(n2)NCCC3)CC(=O)O)cn1`, for which the Potency result was “inactive”. Still for that read-out and setting: the entry for `[Ca+2]` is “inactive”; for `Cc1cccc(C)c1NC(=O)CC12CCCN1CCC2` it is “inactive”; for `CCN1C=CN(C)C1C` (stereo not given) it is “inactive”. On the same count and under the same terms, then `CC1CCC(CO)CC1` (stereo not given), with “inactive”; and `CCC(C)(CCCC(C)C)OC(C)=O` (stereo not given), with “inactive”.

With `Nc1ccn([C@@H]2O[C@H](CO)[C@@H](O)C2O)c(=O)n1` (stereo not given in full), the Potency was 7.7 µM (active).

For the compound `O=C1NC(=O)C2CC=CCC12` (stereo not given), the Potency result was “inactive”. `CC1(C)OC[C@@H](COC(=O)CCc2ccc(OC[C@@H](O)CNCCNC(=O)N3CCOCC3)cc2)O1`: the Potency result is “inactive”. The same measure, in the same setting: the entry for `C[N+]1(C)[C@@H]2CC(OC(=O)[C@H](CO)c3ccccc3)C[C@H]1[C@@H]1O[C@@H]12` (stereo not given in full) is “inactive”. The same measure, in the same setting: the entry for `CC(C)c1ccc2ncccc2c1` is “inactive”. Consider `CCCCN1C=CN(C)C1`, for which the activity change, negative = inhibition was 11.4% [at 19 µM] (inactive).

Regarding `CCCCOC(=O)CCC(C)=O`, the Potency result is “inactive”. As for `COc1cc(C(=O)OC(COCCC(C)C)CN2CCOCC2)cc(OC)c1OC` (stereo not given), the Potency entry is “inactive”.

Turning to `O=C(CO)[C@@H](O)[C@H](O)[C@@H](O)CO`, the Potency result is “inactive”.

Regarding `CN(C)CCCCCCN(C)C`, the Potency result was “inactive”.

As to `CCCC(=O)O[C@]1(C(=O)CC)CC[C@H]2[C@@H]3CCC4=CC(=O)CC[C@]4(C)[C@H]3[C@@H](O)C[C@@]21C`, the Potency is 10.6 µM (active). As for `C=C(C)C(=O)OCCOCCOCCOCCOC(=O)C(=C)C`, the Potency result is “inactive”.

For `CC12CCC(C(=O)C1=O)C2(C)C` (stereo not given), the Potency result is “inactive”. Same read-out and setting: the entry for `O=C(O)Cc1csc(-c2ccc(Cl)cc2)n1` is “inactive”. `Cc1c(N)c(=O)n(-c2ccccc2)n1C`: the Potency entry was “inactive”. Same read-out and setting: the entry for `CCCCN(CCC(=O)OCC)C(C)=O` is “inactive”. On the same count and under the same terms, the entry for `CCOC(=O)c1ccccc1` is “inactive”; for `CCCOC(=O)CC` it is “inactive”; for `OCCc1ccccn1` it is “inactive”.

As to `CC/C=C\CCOC(C)OCC` (stereo not given), the Potency result was “inactive”. Same read-out and setting: then `CN(C)CCN(C)CCN(C)C`, with “inactive”; and `O=C(O)CNC(=O)c1ccc(CO)o1`, with “inactive”; and `CC(=O)N1C[C@H](O)C[C@H]1C(=O)O`, with “inactive”.
